This is an account of results in PubChem BioAssay (NCI).

About 83,000 compounds went through this panel and 20% of them were active in at least one assay; those are over-represented in the sample as a whole.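 Testing used 96-well plates and a 48-hour single-concentration exposure. Example: -40 means 40% of the starting cells died.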 Active and inactive are the calls of the source. How the source made its calls: active means growth percent below 10; inactive means the rest.

The assay relates to MDA-MB-468 breast. The assay is described as follows: NCI-60 one-dose screen, 48 h (100 = growth as untreated, 0 = no growth, -100 = all killed). As to conditions: 10 µM unless noted.
With `COc1cc(-c2ccc(NC(=O)CC(C)=O)c(OC)c2)ccc1NC(=O)CC(C)=O`, the growth was 109% (inactive). With `O=c1oc2ccc(Cl)cc2c(=O)n1-c1ccc(I)cc1F` the figure was 1.73% (active). With `Cn1ncc(CC(=O)O)c1-n1nnc2cc(Cl)ccc2c1=O` the figure was 89.5% (inactive). Consider `CN(C)CCN1C(=O)c2cccc3c(-c4ccc5ncn(C6CCCCC6)c5c4)ccc(c23)C1=O`, for which the growth is 4.33% (active). On to `COC(=O)C1=C(C(=O)OC)C23C=C(C)C1C2=C(C)C1(CC1)[C@@](C)(O)C3=O` (stereo partly specified), for which the growth is -54.2% (active). With `O=C(O)c1cn(C2CC2)c2cc(N3CCN(C(=O)CN4C(=O)CSC4=O)CC3)c(F)cc2c1=O` the figure was 96.4% (inactive). With `O=C(O)C(O)c1ccccc1` (stereo unspecified) the figure was 100% (inactive); with `COCCOc1cc2ncnc(N3CCN(S(=O)(=O)c4ccccc4Cl)CC3)c2cc1OCCOC`, 57.1% (inactive); with `CCOC(=O)Nc1nn[nH]n1`, 101% (inactive). For `O=C1OC(c2ccc(F)cc2)CC1CN1CCOCC1` (stereo unspecified), the growth is 95.8% (inactive).

Take `CCCCCCCCCCCC(=O)NC(C)(C)C(=O)N1CCCC1C(=O)NC(C)(C)C(=O)NC(C)(C)C(=O)N1CCCC1C(=O)NC(C)(C)C(=O)NC(C)(C)C(=O)N1CCCC1C(=O)NC(C)C(=O)NCCC(=O)NC(C)C(=O)NC(C)(C)C(=O)NC(C)(C)C(=O)NC(C)(C)C(=O)NCCC(=O)NC(C)(C)C(=O)NC(C)(C)C(=O)NC(C)(C)C(=O)NC(C)C(=O)NCCC(=O)O` (stereo unspecified): the growth was -88.5% (active). With `COc1ccc(Cl)cc1NC(=O)c1cc2c([nH]1)-c1nc(NC(=O)C(C)C)sc1CC2` the figure was 112% (inactive). With `Cc1ccc(C(=O)c2oc3ccc4c(C)cc(=O)oc4c3c2C)cc1` the figure was 16% (inactive); with `c1ccc(-c2n(Cc3ccc4ccccc4n3)c3ccccc3[n+]2Cc2ccc3ccccc3n2)cc1`, -34.3% (active). Take `CCCCCCCCCCCCCCn1cc(C2=C(c3coc4ccc(OC)cc34)C(=O)NC2=O)c2ccccc21`: the growth was 104% (inactive). With `CC/C(=C(/c1ccc(Cl)cc1)c1ccc(OCCN2CCCCC2)cc1)c1ccc(Cl)cc1` the figure was 51.9% (inactive). Consider `COc1ccc2c(c1)C(=O)/C(=C/c1cccnc1)CC2`, for which the growth was 100% (inactive). With `CC(=O)[C@H]1CC[C@]2(C)[C@@H]1CC[C@@H]1[C@@]3(C)C/C(=C/c4cccnc4)C(=O)C(C)(C)[C@@H]3CC[C@]12C` the figure was 60.3% (inactive); with `Cc1nc(-c2ccccc2)sc1CC#N`, 104% (inactive); with `O=C1c2cccnc2C(=O)c2c1c(C(=O)OCCN1CCOCC1)c1ccccn21`, -2.61% (active). With `C/C(=N\O)C1(O)CCCCC1` the figure was -9.98% (active). With `CN(C)N1C(=O)c2c(Cl)c(Cl)c(Cl)c(Cl)c2C1=O` the figure was 96.1% (inactive); with `C=C(CNCCc1ccc(O)cc1)[C@@H]1CC[C@]2(CO)CC[C@]3(C)[C@H](CC[C@@H]4[C@@]5(C)CCC(N)C(C)(C)[C@@H]5CC[C@]43C)[C@@H]12` (stereo partly specified), -88.4% (active); with `O=C(Nc1ccccc1Cl)c1c[nH]c(=O)c(-c2ccc(N3CCCOC4(CC4)C3)cc2)c1`, 9.39% (active). On to `CC1(C)CC[C@]2(CO)CC[C@]3(C)C(=CC[C@@H]4[C@@]5(C)CCNCC(C)(C)[C@@H]5CC[C@]43C)[C@@H]2C1`, for which the growth is -33.1% (active).

For the compound `O=C(NCCO)c1cccnc1`, the growth was 93.7% (inactive).
